Here are results for 44 compounds from PubChem BioAssay (NCI).

This is part of a sample that, as a whole, favours compounds with a hit. Of some 83,000 tested, about 20% had one in any assay.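 Cell lines were cultured in 96-well plates, exposed to a single compound concentration, and assessed for percent growth 48 hours later.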 Values without a mark were called inactive. Activity calls are given as the source filed them. The calls were made as follows: active = growth percent below 10; inactive = the rest.

This assay concerns HL-60(TB) leukemia. Description: NCI-60 one-dose screen, 48 h (100 = growth as untreated, 0 = no growth, -100 = all killed). To be noted: 10 µM unless noted.

For `CC[C@]1(O)CC2CN(CCc3c([nH]c4ccccc34)C(C(=O)OC)(c3cc4c(cc3OC)N(C=O)[C@H]3[C@@](O)(C(=O)OC)[C@H](OC(C)=O)[C@]5(CC)[C@@H]6C[C@@H]6CN6CC[C@]43[C@@H]65)C2)C1` (some centres undefined), the growth is 0.642% (active). Regarding `CCCCC[C@H](O)C/C=C1/C(=O)C=C[C@@H]1C/C=C\CCCC(=O)OC`, the growth is 25.1%. The result for `Cc1ccc(S(=O)(=O)c2c(COC(=O)c3cccc(C)c3)c(-c3ccccc3)nn2C)cc1` reads 30.2%. With `Cc1cccc(NC(=O)N/C(N)=N/c2nc3ccccc3s2)c1`, the growth was 5.69% (active). Regarding `CC(/C=N/NC(N)=S)Cc1ccc(C(C)C)cc1` (centres undefined), the growth was 44.3%.

In the case of `Cc1ccc(S(=O)(=O)NC(CCC(=O)Nc2ccccc2)C(=O)Nc2ccccc2)cc1` (centres undefined), the growth is -2.4% (active).

With `Cc1ccc(C(SCC(N)C(=O)O)(c2ccc(C)cc2)c2ccc(C)cc2)cc1` (centres undefined), the growth is -17% (active). With `CN(C[C@@H]1COCCO1)S(=O)(=O)Nc1ccc2ccc3ncc(-c4cnn(C)c4)cc3c(=O)c2c1`, the growth was 48.1%. As for `COc1ccc(N2CCN(C(=O)c3sc4nc(C)c(Br)c(C)c4c3N)CC2)cc1`, the growth is 95.7%. As for `O=C1c2ccccc2C(=O)c2c1ccc1c(=O)n(-c3ccccc3C(F)(F)F)nnc21`, the figure is -42% (active); as for `CCOC(=O)C1CN(Cc2ccccc2)C(=O)C1=O` (centres undefined), 7.35% (active). The result for `NC1=C(Cl)C(=O)c2ccc(S(N)(=O)=O)cc2C1=O` reads 3.12% (active); that for `CCC(=O)Oc1cc(Cl)c(Cl)cc1Cl`, 106%.

Consider `Cn1cnc([N+](=O)[O-])c1/C=C1\Oc2ccc(Br)cc2C1=O`, for which the growth was 75.5%. In the case of `NS(=O)(=O)Oc1ccc2c(ccn2C(=O)C23CC4CC(CC(C4)C2)C3)c1`, the growth was 97.6%. Take `COCCN(C(=O)Cc1cccs1)C(C(=O)NCc1ccc(OC)cc1)c1ccc(C(C)C)cc1` (centres undefined): the growth was 105%.

On to `Cc1nc(Cl)cc(N(c2cc(Cl)nc(C)n2)c2ncc(C(=O)Nc3c(C)cccc3Cl)s2)n1`, for which the growth is 81.3%.

As for `CSC1=Nc2c(c(C)c(-c3ccccc3)n2CCCC(=O)O)C2=NC(=O)C[C@H](C)N12`, the growth was 93.2%. Take `COc1ccc(-c2nc3ccc(-c4nc5ccc(N6CCN(c7ccncc7)CC6)cc5[nH]4)cc3[nH]2)cc1OC`: the growth was 35.3%. For the compound `NS(=O)(=O)c1ccc(Nc2nc3n[nH]c(Nc4ccccc4)c3c(=O)[nH]2)cc1`, the growth is 101%. As for `Cc1ccc(C2CCCCC2)cc1Br`, the figure is 97%. As for `N#CC(=S)Nc1ccc(Cl)c(Cl)c1`, the figure is 8.99% (active); as for `Nc1ccc(CCCCc2ccccc2)c(Cl)c1`, 78.7%.

With `CCOc1ccc(-c2cc(C3(S(=O)(=O)c4ccc(C)cc4)CC=CC3)on2)cc1`, the growth is 75.1%. As for `COc1cccc(-c2nc3sccn3c2-c2ccnc(NCCNS(=O)(=O)c3cccc(Cl)c3)c2)c1`, the figure is 15.6%; as for `CC1CCC(C(C)C)C(NNC(N)=O)C1` (centres undefined), 108%; as for `O=C(Nc1ccc(Nc2ncccn2)cc1)NC1C=c2ccccc2=CC1` (centres undefined), 74.1%. With `COc1cc(NC(=O)C2=C(N3CCOCC3)/C(=C/c3ccc(Cl)cc3)CC2)cc(OC)c1OC`, the growth is 21.6%. The result for `Cn1c([N+](=O)[O-])cnc1C=C1C(=O)c2ccccc2C1=O` reads 4.69% (active). Turning to `S=c1[nH]nc(-c2cc3ccc2CCc2ccc(cc2)CC3)n1-c1ccccc1`, the growth is 89.7%. Regarding `CC(C)C[C@H](NC(=O)[C@H](Cc1cccc2ccccc12)NS(=O)(=O)c1cccc2cccnc12)B(O)O`, the growth is -17.2% (active).

Regarding `CCCCOc1nc2c(C)cccc2cc1-c1cc(-c2ccc(Cl)cc2)nc(-c2ccc(Cl)cc2)c1`, the growth is 98.8%. `Cc1cc2nc(-c3ccccc3)c(-c3ccccc3)nc2cc1C`: the growth is 48.3%. With `O=C(Nc1cccc(Cl)c1)Nc1cccc(Cl)c1`, the growth is 43.9%. With `Cc1n[nH]c(=O)n(/N=C\c2c[nH]c3ccccc23)c1=O`, the growth is 89.1%. In the case of `O=S(=O)(Nc1ccc(Br)c(Cl)c1)c1ccc(-c2cnc(C3CC3)o2)cc1`, the growth was -4.27% (active). As for `C=C1C(=O)O[C@H]2[C@H]1CC/C(COC(=O)NCCc1c[nH]c3ccccc13)=C\CC[C@@]1(C)O[C@@H]21`, the figure is -46.2% (active). Take `C#CC(=O)/C=C/CCCCCCC#CC(=O)CCC(=O)C#CCCCCCC/C=C/C(=O)C#C`: the growth is -70.1% (active). For the compound `Cc1cc(O[C@@H]2O[C@@H](C)[C@H](O)[C@@H](O)[C@H]2O)c2c3c(c(O[C@@H]4O[C@@H](C)[C@H](O)[C@@H](O)[C@H]4O)cc2c1)C(=O)c1c(O)cccc1C3=O`, the growth is 64.9%. Regarding `Nc1c(C(=O)Nc2ccccc2)sc2nc3c(cc12)CN(Cc1ccccc1)CC3`, the growth was 83%. The result for `Cc1ccccc1CNC(=O)C1CN(c2ccc(Cl)cc2)N(c2ccc(Cl)cc2)C1=O` (centres undefined) reads 94.7%; that for `CC(=O)Nc1ccc(C(=O)/C=C/c2ccccc2)cc1`, 53.9%. Regarding `CCCCn1c(=O)c2c(nc(NCCc3ccc(O)c(O)c3)n2CCC)n(CCCC)c1=O`, the growth was 60.3%. Take `CC(C)(C)C(=O)OCOP(=O)(OCOC(=O)C(C)(C)C)C1CC(O)N(O)C1=O` (centres undefined): the growth is 13.1%.
